What all share (settings): concentration: 1 μM, replicates: in singlicate; n = 1
The test system of experiment [1] is SGK2.
Experiment [2] concerns SGK3.
In experiment [3] the test system is SGK.
Experiment [4] deals with SIK2.
Experiment [5] deals with SIK.
Experiment [6] relates to SLK.
In experiment [7] the test system is T1, SNARK.
T1 construct: gene NUAK2

Experiment [8] concerns SNRK.
Experiment [9] deals with SRC.
Experiment [10] deals with SRMS.
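Note: KINOMEscan kinase panel screen.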

Take `O=C(Nc1ccc2c(c1)OCO2)NC1CCN(c2ccnc(NCc3ccc(F)cc3)n2)CC1` [GSK1379859]: the “%Inh” value in experiment [1] amounted to 0%; in [2], 0%; in experiment [3], 0%; in experiment [4] it was 0%; in experiment [5] it was 0%; in [6] it was 12%. In addition, the “%Inh” value stood at 0% in experiment [7], 0% in [8], 17% in [9] and 0% in experiment [10].

With `Fc1cccc(CSc2nnc(-c3ccc4c(c3)CCO4)o2)c1`, the “%Inh” value in experiment [1] came to 24%; in [2] it was 9%; in [3], 8%; in experiment [4], 0%; in [5], 12%; in experiment [6] it was 5%. In addition, the “%Inh” value was 12% in experiment [7], 10% in [8], 5% in experiment [9] and 0% in [10].

Regarding `CCS(=O)c1ccc(-c2coc3ccc(-c4nnc(C)o4)cc23)cc1` (centres unmarked), the “%Inh” value in experiment [1] amounted to 13%; in experiment [2], 23%; in [3], 7%; in experiment [4], 5%; in experiment [5] it was 13%; in experiment [6], 0%. Further, the “%Inh” value amounted to 30% in experiment [7], 0% in [8], 0% in experiment [9] and 0% in experiment [10].

For the compound `Nc1nccc2scc(-c3ccc4c(c3)CCN4C(=O)Cc3ccccc3)c12` [GSK2576924], the “%Inh” value is on record as 0% in experiment [1]; 16% in experiment [2]; 0% in experiment [3]; 4% in experiment [4]; 0% in experiment [5]; 14% in [6]. The “%Inh” value in experiment [7] was 16%; in experiment [8], 3%; in experiment [9], 2%; in experiment [10] it was 10%.

Regarding `CCCC(=O)Nc1n[nH]c2ncc(-c3cccc4ccccc34)cc12` [SB-642057], the “%Inh” value in [1] is listed as 0%; in experiment [2], 26%; in experiment [3], 0%; in [4], 0%; in experiment [5], 0%; in [6], 14%. In addition, the “%Inh” value in [7] came to 0%; in experiment [8], 0%; in [9], 0%; in experiment [10] it was 4%.

On to `COC(=O)c1c(-c2ccccc2)c2cc(C)ccc2c(=O)n1Cc1ccccc1`, for which the “%Inh” value in experiment [1] was determined as 0%; in experiment [2], 0%; in experiment [3], 0%; in [4] it was 0%; in experiment [5], 3%; in experiment [6], 0%. Further, the “%Inh” value in experiment [7], in [8], in [9] and in [10] was 0% each time.

As to `CCn1c(-c2ccoc2)nc2cnccc21` [SB-733887], the “%Inh” value in experiment [1] is 5%; in experiment [2] it was 4%; in experiment [3], 12%; in experiment [4], 0%; in experiment [5] it was 0%; in experiment [6], 25%. Moreover, the “%Inh” value in experiment [7], in experiment [8], in experiment [9] and in experiment [10] was 0% in each case.

On to `Cl.NS(=O)(=O)c1cccc(Nc2cc(-c3ccc(F)cc3)n[nH]2)c1` [GW824645], for which the “%Inh” value in experiment [1] is reported as 100%; in experiment [2], 0%; in experiment [3] it was 22%; in [4], 3%; in experiment [5], 0%; in experiment [6], 0%. Also, the “%Inh” value in experiment [7] is reported as 0%; in [8], 0%; in experiment [9] it was 1%; in experiment [10] it was 31%.

Take `Cn1c(=O)c(F)c(Nc2ccc(I)cc2F)c2c(=O)n(OC[C@H](O)CO)cnc21`: the “%Inh” value in experiment [1] stood at 3%; in experiment [2] it was 0%; in [3] it was 0%; in [4], 0%; in [5] it was 4%; in experiment [6], 0%. The “%Inh” value in experiment [7] is 0%; in [8], 0%; in experiment [9], 11%; in [10] it was 0%.

Consider `CCc1ccc(-c2ccc3c(c2)-c2nn(C)cc2S(=O)(=O)N3C)cc1`, for which the “%Inh” value in experiment [1] came to 0%; in [2], 0%; in experiment [3] it was 0%; in experiment [4] it was 0%; in experiment [5] it was 0%; in experiment [6], 12%. Further, the “%Inh” value in [7] is recorded as 0%; in experiment [8] it was 0%; in experiment [9], 0%; in experiment [10] it was 46%.

On to `CCC(=O)c1c(-c2ccccc2)c2cc(Cl)ccc2c(=O)n1Cc1cc(S(C)(=O)=O)n(CC(F)F)n1`, for which the “%Inh” value in experiment [1] came to 0%; in [2], 0%; in experiment [3], 0%; in experiment [4], 2%; in experiment [5], 0%; in experiment [6], 0%. Moreover, the “%Inh” value in [7] is 10%; in experiment [8], 0%; in experiment [9], 7%; in experiment [10], 0%.

For the compound `Nc1ncnc2c1ncn2-c1cccc(F)c1` [SKF-97560], the “%Inh” value in [1] was determined as 38%; in experiment [2], 0%; in experiment [3], 37%; in experiment [4], 0%; in experiment [5], 1%; in [6], 18%. The “%Inh” value in experiment [7] is 13%; in experiment [8] it was 20%; in experiment [9], 22%; in [10], 14%.

On to `CCn1c(-c2nonc2N)nc2ccccc21` [SB-693162/GW549034], for which the “%Inh” value worked out at 12% in experiment [1]; 62% in experiment [2]; 12% in experiment [3]; 0% in [4]; 10% in experiment [5]; 20% in experiment [6]. For the same compound, the “%Inh” value in experiment [7] is recorded as 51%; in [8], 40%; in experiment [9] it was 0%; in experiment [10], 0%.

Consider `COc1ccc(CNC(=O)NC2CCN(c3ccnc(Nc4ccc(F)cc4)n3)C2)cc1` (centres unmarked) [GSK1379706], for which the “%Inh” value in [1] was 0%; in experiment [2], 0%; in experiment [3] it was 0%; in experiment [4], 0%; in [5], 13%; in experiment [6] it was 9%. Moreover, the “%Inh” value in experiment [7], in [8], in [9] and in experiment [10] was 0% in each case.

As to `COc1ccc(-n2cnc3c(N)ncnc32)cc1` [SKF-97236], the “%Inh” value in [1] was determined as 6%; in [2], 11%; in [3] it was 0%; in experiment [4], 14%; in experiment [5], 0%; in experiment [6], 11%. Further, the “%Inh” value in experiment [7] worked out at 24%; in experiment [8], 0%; in experiment [9], 0%; in experiment [10] it was 0%.

Regarding `CC(C)(C)c1ccc(C(=O)Nc2cn3cc(-c4ccccc4)ccc3n2)cc1`, the “%Inh” value was determined as 0% in experiment [1]; 0% in experiment [2]; 0% in [3]; 66% in [4]; 0% in experiment [5]; 9% in experiment [6]. Besides, the “%Inh” value in experiment [7], in [8], in [9] and in experiment [10] was 0% each time.

For `Nc1nc(N)c2nc(-c3ccccc3)[nH]c2n1` [SKF-12778], the “%Inh” value was 18% in experiment [1]; 7% in [2]; 15% in experiment [3]; 22% in experiment [4]; 17% in experiment [5]; 21% in experiment [6]. Also, the “%Inh” value in experiment [7] turned out to be 19%; in experiment [8], 0%; in experiment [9], 19%; in experiment [10], 0%.

Source of the values: paper PMC5540273 (PLoS ONE, 2017).
